Experimental data as given in PubChem BioAssay AID1159580 (chemical genetic matrix, 2015).
Hit rate of the full screen: of about 5,500 compounds, about 2,000 (36%) were called active. About 18% were inconclusive and are not listed. Cut-off read from the data, not from the text of the source: active = normalized growth mostly below about 0.91 (no sharp cut-off); inconclusive = no clear call, values can overlap the other calls; inactive = mostly above about 0.92. This is one part of the list.

Assay: chemical genetic growth profiling, strain panel (AID 1159580);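 note: tested at 20 µM; growth read once vehicle control cultures reached saturation at 30 °C; 1 = growth at the plate median or of vehicle wells; lower values mean less growth of the strain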
Details: growth OD
[1] = S. cerevisiae deletion strains, locus YAL013W, strain DEP1, stronger effect = lower value
[2] = S. cerevisiae deletion strains, locus YBR229C, strain ROT2, stronger effect = lower value
[3] = S. cerevisiae deletion strains, locus YDL101C, strain DUN1, stronger effect = lower value
[4] = S. cerevisiae deletion strains, locus YDR150W, strain NUM1, stronger effect = lower value
[5] = S. cerevisiae deletion strains, locus YEL061C, strain CIN8, stronger effect = lower value
[6] = S. cerevisiae deletion strains, locus YGR078C, strain PAC10, stronger effect = lower value
[7] = S. cerevisiae deletion strains, locus YHR030C, strain SLT2, stronger effect = lower value
[8] = S. cerevisiae deletion strains, locus YJR043C, strain POL32, stronger effect = lower value
[9] = S. cerevisiae deletion strains, locus YJR075W, strain HOC1, stronger effect = lower value
[10] = S. cerevisiae deletion strains, locus YLR039C, strain RIC1, stronger effect = lower value
[11] = S. cerevisiae deletion strains, locus YLR262C, strain YPT6, stronger effect = lower value
[12] = S. cerevisiae deletion strains, locus YMR263W, strain SAP30, stronger effect = lower value
[13] = S. cerevisiae deletion strains, locus YMR307W, strain GAS1, stronger effect = lower value
[14] = S. cerevisiae deletion strains, locus YNL128W, strain TEP1, stronger effect = lower value
[15] = S. cerevisiae deletion strains, locus YNL153C, strain GIM3, stronger effect = lower value
[16] = S. cerevisiae deletion strains, locus YNL322C, strain KRE1, stronger effect = lower value
[17] = S. cerevisiae deletion strains, locus YOL006C, strain TOP1, stronger effect = lower value
[18] = S. cerevisiae deletion strains, locus YPL055C, strain LGE1, stronger effect = lower value
[19] = S. cerevisiae deletion strains, locus YPL241C, strain CIN2, stronger effect = lower value
[20] = S. cerevisiae strains, strain wild type, stronger effect = lower value
[21] = S. cerevisiae deletion strains, locus YAL040C, strain CLN3, stronger effect = lower value
[22] = S. cerevisiae deletion strains, locus YCL061C, strain MRC1 (second series), stronger effect = lower value
[23] = S. cerevisiae deletion strains, locus YDR363W, strain ESC2, stronger effect = lower value
[24] = S. cerevisiae deletion strains, locus YER002W, strain NOP16, stronger effect = lower value
[25] = S. cerevisiae deletion strains, locus YNL175C, strain NOP13, stronger effect = lower value
[26] = S. cerevisiae deletion strains, locus YNL197C, strain WHI3, stronger effect = lower value
[27] = S. cerevisiae deletion strains, locus YNL224C, strain SQS1, stronger effect = lower value
[28] = S. cerevisiae deletion strains, locus YOR083W, strain WHI5 (second series), stronger effect = lower value

Measured: normalized growth

COC(=O)CCC(=O)O[C@H]1CCC2(C)C(CCC3C2C(=O)[C@@H](O)C2(C)C3CC3OC4(CCC(C)CO4)[C@@H](C)C32)C1 (stereo partly drawn)
inactive: [1] 0.991 | S. cerevisiae deletion strains, locus YBR021W, strain FUR4, stronger effect = lower value 1.01 | [2] 1.01 | S. cerevisiae deletion strains, locus YCL029C, strain bik1, stronger effect = lower value 0.997 | S. cerevisiae deletion strains, locus YDL035C, strain GPR1, stronger effect = lower value 0.993 | S. cerevisiae deletion strains, locus YDL074C, strain BRE1, stronger effect = lower value 0.997 | [3] 1.02 | S. cerevisiae deletion strains, locus YDL134C, strain PPH21, stronger effect = lower value 1 | S. cerevisiae deletion strains, locus YDL185W, strain tfp1, stronger effect = lower value 0.996 | S. cerevisiae deletion strains, locus YDL192W, strain arf1, stronger effect = lower value 1 | S. cerevisiae deletion strains, locus YDR101C, strain arx1, stronger effect = lower value 0.997 | [4] 1 | S. cerevisiae deletion strains, locus YDR162C, strain NBP2, stronger effect = lower value 1 | S. cerevisiae deletion strains, locus YDR318W, strain mcm21, stronger effect = lower value 0.996 | S. cerevisiae deletion strains, locus YDR388W, stronger effect = lower value 0.994 | S. cerevisiae deletion strains, locus YDR502C, strain sam2, stronger effect = lower value 1 | [5] 1.01 | S. cerevisiae deletion strains, locus YER110C, stronger effect = lower value 0.996 | S. cerevisiae deletion strains, locus YER155C, strain BEM2, stronger effect = lower value 1.01 | S. cerevisiae deletion strains, locus YER167W, strain BCK2, stronger effect = lower value 1.02 | S. cerevisiae deletion strains, locus YGL078C, strain dbp3, stronger effect = lower value 0.991 | S. cerevisiae deletion strains, locus YGL086W, strain mad1, stronger effect = lower value 1 | S. cerevisiae deletion strains, locus YGL248W, strain PDE1, stronger effect = lower value 1 | [6] 1.02 | S. cerevisiae deletion strains, locus YGR135W, strain pre9, stronger effect = lower value 1 | S. cerevisiae deletion strains, locus YGR229C, strain SMI1, stronger effect = lower value 1.01 | S. cerevisiae deletion strains, locus YGR252W, strain gcn5, stronger effect = lower value 0.963 | [7] 1.01 | S. cerevisiae deletion strains, locus YHR079C, strain IRE1 (second series), stronger effect = lower value 0.991 | S. cerevisiae deletion strains, locus YHR094C, strain hxt1, stronger effect = lower value 0.998 | S. cerevisiae deletion strains, locus YHR129C, strain ARP1, stronger effect = lower value 0.999 | S. cerevisiae deletion strains, locus YHR200W, strain rpn10, stronger effect = lower value 1 | S. cerevisiae deletion strains, locus YIL066C, strain RNR3, stronger effect = lower value 1.01 | S. cerevisiae deletion strains, locus YIL073C, strain SPO22, stronger effect = lower value 1 | S. cerevisiae deletion strains, locus YIL125W, strain kgd1, stronger effect = lower value 1.01 | S. cerevisiae deletion strains, locus YIR030C, strain dcg1, stronger effect = lower value 0.998 | S. cerevisiae deletion strains, locus YJL095W, strain BCK1, stronger effect = lower value 0.989 | S. cerevisiae deletion strains, locus YJL134W, strain LCB3, stronger effect = lower value 1.01 | S. cerevisiae deletion strains, locus YJL168C, strain set2, stronger effect = lower value 0.994 | S. cerevisiae deletion strains, locus YJL187C, strain SWE1 (second series), stronger effect = lower value 1 | [8] 1 | [9] 1.02 | S. cerevisiae deletion strains, locus YKL009W, strain mrt4, stronger effect = lower value 0.998 | S. cerevisiae deletion strains, locus YKL068W, stronger effect = lower value 0.999 | S. cerevisiae deletion strains, locus YKL085W, strain MDH1 (second series), stronger effect = lower value 0.996 | S. cerevisiae deletion strains, locus YKL085W, strain MDH1, stronger effect = lower value 0.996 | S. cerevisiae deletion strains, locus YKL190W, strain CNB1, stronger effect = lower value 1.01 | S. cerevisiae deletion strains, locus YKR001C, strain vps1, stronger effect = lower value 0.993 | [10] 0.996 | S. cerevisiae deletion strains, locus YLR058C, strain SHM2, stronger effect = lower value 1 | S. cerevisiae deletion strains, locus YLR102C, strain apc9, stronger effect = lower value 0.996 | [11] 0.984 | S. cerevisiae deletion strains, locus YLR268W, strain sec22, stronger effect = lower value 1 | S. cerevisiae deletion strains, locus YLR330W, strain CHS5, stronger effect = lower value 1.01 | S. cerevisiae deletion strains, locus YLR342W, strain FKS1 (second series), stronger effect = lower value 1.02 | S. cerevisiae deletion strains, locus YLR371W, strain rom2, stronger effect = lower value 1 | S. cerevisiae deletion strains, locus YLR418C, strain cdc73, stronger effect = lower value 0.982 | S. cerevisiae deletion strains, locus YML016C, strain PPZ1, stronger effect = lower value 1.01 | S. cerevisiae deletion strains, locus YML032C, strain rad52, stronger effect = lower value 1.01 | S. cerevisiae deletion strains, locus YML124C, strain tub3, stronger effect = lower value 0.998 | S. cerevisiae deletion strains, locus YMR078C, strain ctf18, stronger effect = lower value 0.994 | S. cerevisiae deletion strains, locus YMR223W, strain ubp8, stronger effect = lower value 1 | [12] 1.03 | [13] 0.997 | S. cerevisiae deletion strains, locus YNL067W, strain RPL9B, stronger effect = lower value 1.01 | [14] 1.01 | [15] 1.01 | S. cerevisiae deletion strains, locus YNL233W, strain BNI4, stronger effect = lower value 1 | S. cerevisiae deletion strains, locus YNL250W, strain rad50, stronger effect = lower value 0.999 | S. cerevisiae deletion strains, locus YNL271C, strain bni1, stronger effect = lower value 0.995 | S. cerevisiae deletion strains, locus YNL298W, strain CLA4, stronger effect = lower value 0.985 | S. cerevisiae deletion strains, locus YNL307C, strain MCK1, stronger effect = lower value 0.997 | [16] 1.01 | S. cerevisiae deletion strains, locus YNR052C, strain pop2, stronger effect = lower value 1 | [17] 0.943 | S. cerevisiae deletion strains, locus YOL012C, strain htz1 1.03 | S. cerevisiae deletion strains, locus YOL147C, strain pex11, stronger effect = lower value 1 | S. cerevisiae deletion strains, locus YOR061W, strain CKA2, stronger effect = lower value 1 | S. cerevisiae deletion strains, locus YOR069W, strain VPS5, stronger effect = lower value 1.01 | S. cerevisiae deletion strains, locus YOR136W, strain idh2, stronger effect = lower value 1 | S. cerevisiae deletion strains, locus YOR144C, strain elg1, stronger effect = lower value 0.996 | S. cerevisiae deletion strains, locus YOR184W, strain ser1, stronger effect = lower value 1.01 | S. cerevisiae deletion strains, locus YOR316C, strain cot1, stronger effect = lower value 1 | [18] 1.03 | [19] 1 | S. cerevisiae deletion strains, locus YPR119W, strain clb2, stronger effect = lower value 0.988 | S. cerevisiae deletion strains, locus YPR141C, strain kar3, stronger effect = lower value 0.997 | S. cerevisiae deletion strains, locus YPR163C, strain tif3, stronger effect = lower value 0.998 | S. cerevisiae deletion strains, locus YPR167C, strain met16, stronger effect = lower value 1 | S. cerevisiae deletion strains, strain wtn01, stronger effect = lower value 1 | [20] 1.04

COc1ccc(C=C2C(=O)NC(=S)NC2=O)cc1Br
inactive: [1] 1.02 | [2] 1.03 | [3] 1 | [4] 0.946 | [5] 0.992 | [6] 0.995 | [7] 1.01 | S. cerevisiae deletion strains, locus YHR087W, strain rtc3, stronger effect = lower value 0.984 | [8] 0.998 | [9] 1 | [10] 1.07 | S. cerevisiae deletion strains, locus YLR058C, strain SHM2 (second series), stronger effect = lower value 1 | S. cerevisiae deletion strains, locus YLR085C, strain ARP6, stronger effect = lower value 1.01 | [11] 1.06 | S. cerevisiae deletion strains, locus YML094W, strain GIM5, stronger effect = lower value 1 | S. cerevisiae deletion strains, locus YMR219W, strain ESC1, stronger effect = lower value 1.01 | [12] 0.928 | [14] 1 | [15] 0.965 | S. cerevisiae deletion strains, locus YNL298W, strain CLA4 (second series), stronger effect = lower value 1 | [16] 1.01 | S. cerevisiae deletion strains, locus YNR030W, strain Alg12, stronger effect = lower value 0.997 | [17] 1.01 | [18] 0.884 | [19] 1.02 | S. cerevisiae deletion strains, locus YPR135W, strain CTF4, stronger effect = lower value 0.968 | [20] 1.01

O=C1Nc2ccc(I)cc2/C1=C/c1cc(Br)c(O)c(Br)c1
inactive: [21] 0.966 | [22] 0.995 | [4] 0.953 | [23] 0.942 | [24] 1.01 | [6] 0.919 | [9] 0.979 | [12] 0.991 | [25] 0.922 | [26] 0.97 | [27] 0.993
active: [15] 0.666 | [28] 0.665

CCO/C([O-])=N/c1c[n+](N2CCOCC2)no1
inactive: [21] 0.99 | [22] 0.99 | [23] 1.02 | [24] 1 | [12] 0.98 | [13] 0.996 | [14] 1.01 | [25] 1 | [26] 0.984 | [27] 1.01 | [28] 0.995 | [19] 0.968
